This passage reports Potency and activity change, negative = inhibition results from PubChem BioAssay AID411 (National Center for Advancing Translational Sciences (NCATS), 2006).

Where “and” joins values, the source holds several entries; their conditions need not be identical. Equal values may be shown once. About 1,600 (2.2%) of roughly 72,000 compounds were called active. What follows is part of a selection rich in actives, with near analogues and random picks from the rest. Entries that show only a call come without a potency. Unmarked numbers belong to inactive results. The call rests on the fitted dose curve; in most records, active means well fitted inhibition curve with a large enough effect; inconclusive means small, poorly fitted or top-dose-only effect; inactive means flat fitted curve, though single readings scatter.
Potency means the concentration at half of the fitted maximal effect.

Chain of Luciferin 4-monooxygenase (Photinus pyralis) (P08659 whole entry, looked up): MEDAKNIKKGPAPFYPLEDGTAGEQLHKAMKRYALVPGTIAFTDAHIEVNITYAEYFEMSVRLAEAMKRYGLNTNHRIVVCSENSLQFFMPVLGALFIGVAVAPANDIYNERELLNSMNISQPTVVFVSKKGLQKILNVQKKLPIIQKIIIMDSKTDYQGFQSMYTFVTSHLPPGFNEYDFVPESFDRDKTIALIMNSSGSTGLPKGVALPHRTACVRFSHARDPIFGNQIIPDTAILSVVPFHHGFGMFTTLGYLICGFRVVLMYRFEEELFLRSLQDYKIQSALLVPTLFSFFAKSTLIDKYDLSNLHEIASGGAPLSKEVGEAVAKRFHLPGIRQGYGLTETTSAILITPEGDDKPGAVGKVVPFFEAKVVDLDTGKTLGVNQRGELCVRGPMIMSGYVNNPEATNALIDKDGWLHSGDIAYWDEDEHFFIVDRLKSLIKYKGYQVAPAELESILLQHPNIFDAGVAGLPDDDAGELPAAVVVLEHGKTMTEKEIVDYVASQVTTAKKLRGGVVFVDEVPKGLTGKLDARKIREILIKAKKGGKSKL

The assay concerns the target Luciferin 4-monooxygenase (Photinus pyralis) (UniProt P08659). Briefly: qHTS Assay for Inhibitors of Firefly Luciferase. Further: nearly all actives have a fitted effect of over 40% in size. To be noted: purified firefly luciferase, luminescence, 8 min; series mostly up to 57.1 µM. The essentials:
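qHTS concentration-response profiling: light output of P. pyralis luciferase with luciferin and 10 uM ATP, imidazole buffer pH 7.2. Read by luminescence after 8-min room-temperature incubation.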
For the compound `COCCCNC(=O)CSc1nc2ccc(N3CCOCC3)cc2c(=O)n1CCc1ccccc1`, the Potency entry was “inactive”.
As to `COc1ccc(NC(=O)c2cccc(NC(=O)c3ccco3)c2)c(OC)c1`, the Potency result was “inactive”.
Turning to `O=S(=O)(O)c1nc2ccccc2n1Cc1ccc(Cl)cc1Cl`, the activity change, negative = inhibition is 0.262% [at 25.5 µM].
As to `COC(=O)c1ccc(NCC(=O)c2ccccc2)cc1`, the Potency was 7.94 µM (active).
On the same count and under the same terms, the entry for `Cc1ccnc(N2CCCC(C(=O)Nc3cc(F)ccc3C)C2)n1` (stereo not given) is “inactive”; for `CCc1nnc(NC(=O)c2cccs2)s1` it is “inactive”.
As to `CCOC(=O)c1nnn(-c2nonc2OC)c1-c1ccccc1`, the Potency entry was “inactive”.
Still for that read-out and setting: the entry for `O=C(O)c1ccc(NC(=O)c2cccs2)cc1` is “inactive”.
For `Cc1nc2cnc(N3CCN(C)CC3)nc2n(CCC#N)c1=O`, the activity change, negative = inhibition is 0.64% [at 11.4 µM].
On to `Cc1nn(C(=O)c2ccoc2C)c(N)c1-c1ccccc1`, for which the Potency is 25.1 µM (active).
Still for that read-out and setting: the entry for `CCOc1ccc(NCCC(=O)c2ccc3c(c2)OCO3)cc1` is “inactive”; for `O=C(O)C1CC=CCC1C(=O)NCCc1ccccc1` (stereo not given) it is “inactive”; for `CCc1cccc(C)c1NC(=O)CSc1nnc(-c2ccco2)n1N` it is “inactive”.
Same read-out and setting: the result for `O=C(Oc1ccc(-c2nc(-c3ccccn3)no2)cc1)c1ccccc1` reads 2.51 µM (active); that for `CC1CCC(NC(=O)c2ccc(N3CCCC3=O)cc2)CC1` (stereo not given), “inactive”; that for `COC(=O)c1cc(Cl)c(NC(=O)c2ccco2)cc1OC`, “inactive”.
On the same count and under the same terms, the entry for `O=C(Nc1ccc(Cl)cn1)Nc1cccs1` is “inactive”.
Turning to `COc1cccc(NS(=O)(=O)c2ccc3[nH]cc(C(=O)NCCCOC(C)C)c(=O)c3c2)c1`, the Potency result is “inactive”.
As to `CCOc1ccc(N=C2SC(C(=O)O)CC(=O)N2C)cc1` (stereo not given), the Potency entry was “inactive”.
On the same count and under the same terms, the figure for `COc1cccc2sc(Nc3nc(C)c(C(C)=O)s3)nc12` is 5.01 µM (active); for `COC(=O)c1ccc(NC(=O)C(C)N2C(=O)c3ccccc3C2=O)cc1` (stereo not given) it is “inactive”; for `CN(C)CCCNc1c2c(c(C#N)c3nc4ccccc4n13)CCC2` it is “inactive”.
Same read-out and setting: the result for `CC(NCCO)C(=O)C12CC3CC(CC(C3)C1)C2` (stereo not given) reads “inactive”.
Regarding `CN1CCN(S(=O)(=O)c2ccc(NC(=O)c3ccco3)cc2)CC1`, the Potency result is “inactive”.
With `O=C(Nc1ccc(Oc2ccccc2)cc1)c1ccco1`, the Potency is 15.8 µM (active).
Still for that read-out and setting: the entry for `Cc1cc(C)c2c(n1)nn1c(N3CCOCC3)cc(C)nc21` is “inactive”; for `CCOC(=O)c1[nH]c2ccc(OC)cc2c1NC(=O)N1CCOCC1` it is “inactive”.
On to `CC(=O)N1CSCC1C(=O)O` (stereo not given), for which the Potency result is “inactive”.
In the case of `Cc1ccc2oc(=O)c3cnn(CC(=O)N4CCCCCC4)c3c2c1`, the Potency result was “inactive”.
Take `COc1ccc(NC2CC(=O)N(C)C2=O)cc1` (stereo not given): the activity change, negative = inhibition is 2.41% [at 25.5 µM].
Still for that read-out and setting: the figure for `CC(=O)N1CCC2(CCCN(Cc3ccccc3)C2)CC1` is -1.06% [at 11.4 µM]; for `O=C1C[C@@H](O)[C@@H](O)[C@H]2[C@@H]3C(=O)N(Cc4ccc5c(c4)OCO5)C(=O)[C@@H]3CC[C@H]12` it is 1.52% [at 11.4 µM] and -0.708% [at 11.4 µM].
Regarding `O=C(Nc1ncccn1)c1cccs1`, the Potency result was “inactive”.
Still for that read-out and setting: the entry for `O=C(Oc1ccccc1)c1ccc2nccnc2c1` is “inactive”; for `CCn1ccnc1C[C@@H]1COc2ccccc2O1` it is “inactive”.
On the same count and under the same terms, the result for `COc1c(Br)cc2c(C)c(C(=O)N3CCOCC3)oc2c1Br` reads “inactive”; that for `O=C(c1cnn2ccccc12)N1CCc2ccccc21`, 12.6 µM (active); that for `CCOC(=O)C1=C(C)NC(=O)N(C(C)=O)C1c1ccc(Cl)cc1` (stereo not given), “inactive”.
As for `COc1ccc(OCC(=O)OCCN(C)C)cc1`, the Potency entry is “inactive”.
`CC(C)C(=O)N1CCN(c2nc(-c3ccccc3)c3c(c2C#N)CC(C)(C)OC3)CC1`: the Potency result was “inactive”.
As for `Cc1ccc(C(=O)N2CCCCCC2)cc1Br`, the Potency entry is “inactive”.
Still for that read-out and setting: the entry for `C[N+](C)(C)CCCCCNCC12CC3CC(CC(C3)C1)C2` is “inactive”; for `CCN(Cc1ccncc1)C(=O)[C@@H](CO)c1ccccc1` it is “inactive”; for `CC(=O)/C(C)=N\O` it is “inactive”.
Still for that read-out and setting: the entry for `COc1ccccc1Nc1ncc(C(C)=O)c(C)n1` is “inactive”; for `CC(C)(C)c1csc(NC2=NS(=O)(=O)c3ccccc32)n1` it is 7.94 µM (active).
Take `COC(=O)c1sc(NC(=O)c2ccc(OC)cc2OC)nc1C`: the Potency is 0.0794 µM (active).
On to `CCn1c(=N)n(CC(=O)c2cccc(OC)c2)c2ccccc21`, for which the Potency result was “inactive”.
Turning to `O=C(Nc1ccc2c(c1)OCCO2)c1ccncc1`, the Potency result is “inactive”.
On the same count and under the same terms, the result for `CC(C)c1nc(-c2ccccn2)no1` reads “inactive”; that for `Cc1ccnc(NC(=O)c2ccc(NC(=O)c3ccco3)cc2)c1`, 25.1 µM (active).
The same measure, in the same setting: the figure for `COc1ccc(-c2cc3ccc(OCc4nn[nH]n4)cc3oc2=O)cc1` is 3.16 µM (active); for `COc1ccc(C2CC(c3ccccc3)Nc3ncnn32)cc1` (stereo not given) it is “inactive”; for `CCOc1cc(NC(=O)c2ccco2)c(OCC)cc1NC(=O)COc1ccccc1` it is “inactive”.
Same read-out and setting: the entry for `O=C(NCCCNCc1ccccc1)c1ccc(/C=N/O)nc1` is “inactive”; for `Cc1ccc(C(=O)COc2cccc(NC(=O)c3ccco3)c2)cc1` it is “inactive”; for `COc1ccc(-c2noc(-c3cccc(OC)c3OC)n2)cc1OC` it is 6.31 µM (active).
Consider `COc1cccc(OC)c1C(=O)Nc1nnc(C(C)C)s1`, for which the Potency entry was “inactive”.
Consider `COCCNc1ccnc(-c2cccc(NS(C)(=O)=O)c2)n1`, for which the activity change, negative = inhibition was 0.411% [at 2.29 µM].
`OCCCNCc1ccccn1`: the activity change, negative = inhibition is 3.67% [at 11.4 µM].
For the compound `O=C1OCCC=C1[C@@H](O)CCc1ccccc1`, the activity change, negative = inhibition was 1.7% [at 11.4 µM].
In the case of `C=CCn1c(SCn2nnc3ccccc3c2=O)nnc1-c1ccc(Cl)cc1`, the Potency result is “inactive”.
On the same count and under the same terms, the result for `CCCC(=O)N(CCc1ccccc1)Cc1nc2ccccc2c(=O)[nH]1` reads “inactive”; that for `CCc1cc2c(=O)c(-c3ccon3)c(N)oc2cc1OC`, 3.98 µM (active).
For `CCCCN(CCCC)CCC(O)c1cc2c(Cl)cc(Cl)cc2c2cc(C(F)(F)F)ccc12` (stereo not given), the Potency entry is “inactive”.
